# What was measured:
# Assay in all cases: DAPPL (digital affinity profiling via proximity ligation, sequencing); 10 mM Tris-HCl pH 7.5, 50 mM NaCl, 1 mM DTT, 4% glycerol, room temperature, 30 min; GST-TFs on glutathione beads, 16-mer random dsDNA library, 0.1% formaldehyde crosslink after washing; high values mean tight binding
# HSF1 = HSF1 (Homo sapiens, UniProt Q00613 1-529); conditions: protein: recombinant; tags: N-terminal GST; chain copies: 3; dsDNA, one strand shown
# Summary of the method: (§1)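 GST fusions of human transcription factors were expressed in yeast and captured with glutathione beads. Once given DNA barcodes and pooled alongside a tag-only sample, they were incubated for 30 min at room temperature with 200 nmole of a random double-stranded 16-mer DNA library in Tris/NaCl/DTT/glycerol buffer, then washed, crosslinked (0.1% formaldehyde), proximity-ligated, PCR-amplified and sequenced on an Illumina NextSeq500. The binding signal of each hexamer is its read frequency for a factor divided by its frequency for the tag-only sample.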
# SPI1 = SPI1 (Homo sapiens, UniProt P17947 1-270); conditions: protein: recombinant; tags: N-terminal GST; dsDNA, one strand shown
# Summary of the method: as §1
# SPIC = molecular target: T1, SPIC (Homo sapiens, UniProt Q8N5J4 1-248); conditions: protein: recombinant; tags: N-terminal GST; dsDNA, one strand shown
# T1 sequence: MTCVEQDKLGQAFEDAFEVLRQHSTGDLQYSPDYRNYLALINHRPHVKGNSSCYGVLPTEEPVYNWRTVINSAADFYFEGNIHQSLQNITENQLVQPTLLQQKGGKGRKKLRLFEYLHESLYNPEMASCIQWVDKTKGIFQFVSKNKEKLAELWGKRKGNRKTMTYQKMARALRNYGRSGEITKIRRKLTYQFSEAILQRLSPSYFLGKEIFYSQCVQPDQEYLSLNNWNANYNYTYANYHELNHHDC
# Summary of the method: as §1
# ELK4 = molecular target: T2, ELK4 (Homo sapiens, UniProt P28324-2 1-405); conditions: protein: recombinant; tags: N-terminal GST; dsDNA, one strand shown
# T2 sequence: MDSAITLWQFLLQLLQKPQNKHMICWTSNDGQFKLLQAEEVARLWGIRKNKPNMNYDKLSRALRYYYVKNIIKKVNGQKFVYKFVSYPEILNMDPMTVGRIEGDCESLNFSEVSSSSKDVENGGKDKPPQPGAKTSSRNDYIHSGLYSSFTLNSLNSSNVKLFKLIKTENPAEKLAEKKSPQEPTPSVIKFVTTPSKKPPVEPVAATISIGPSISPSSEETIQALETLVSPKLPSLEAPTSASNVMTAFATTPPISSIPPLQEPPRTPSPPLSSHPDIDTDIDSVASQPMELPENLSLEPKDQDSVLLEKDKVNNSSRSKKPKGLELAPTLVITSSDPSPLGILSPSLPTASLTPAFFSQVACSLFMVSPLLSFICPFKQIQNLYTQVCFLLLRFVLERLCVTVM
# Summary of the method: as §1
# ETV3 = molecular target: T3, ETV3 (Homo sapiens, UniProt P41162-2 1-143); conditions: protein: recombinant; tags: N-terminal GST; dsDNA, one strand shown
# T3 sequence: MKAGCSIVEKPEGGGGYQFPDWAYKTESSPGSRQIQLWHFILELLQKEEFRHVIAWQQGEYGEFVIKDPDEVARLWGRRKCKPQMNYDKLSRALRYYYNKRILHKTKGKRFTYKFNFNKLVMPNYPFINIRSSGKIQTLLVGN
# Summary of the method: as §1
# ELK1 = molecular target: T4, ELK1 (Homo sapiens, UniProt P19419 1-428); conditions: protein: recombinant; tags: N-terminal GST; dsDNA, one strand shown
# T4 sequence: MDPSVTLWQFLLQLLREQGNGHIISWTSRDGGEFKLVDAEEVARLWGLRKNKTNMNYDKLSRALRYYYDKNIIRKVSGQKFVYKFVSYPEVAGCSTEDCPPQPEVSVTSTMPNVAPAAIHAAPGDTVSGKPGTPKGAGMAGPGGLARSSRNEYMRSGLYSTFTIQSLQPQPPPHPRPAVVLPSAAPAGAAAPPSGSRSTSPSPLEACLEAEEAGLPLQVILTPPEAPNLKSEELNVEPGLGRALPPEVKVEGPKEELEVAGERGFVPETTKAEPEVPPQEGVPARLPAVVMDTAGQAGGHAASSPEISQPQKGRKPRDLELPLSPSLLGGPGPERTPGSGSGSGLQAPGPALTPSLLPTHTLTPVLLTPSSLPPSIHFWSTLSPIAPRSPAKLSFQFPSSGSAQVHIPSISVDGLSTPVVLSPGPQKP
# Summary of the method: as §1
# GABPA = molecular target: T5, GABPA (Homo sapiens, UniProt Q06546 1-454); conditions: protein: recombinant; tags: N-terminal GST; dsDNA, one strand shown
# T5 sequence: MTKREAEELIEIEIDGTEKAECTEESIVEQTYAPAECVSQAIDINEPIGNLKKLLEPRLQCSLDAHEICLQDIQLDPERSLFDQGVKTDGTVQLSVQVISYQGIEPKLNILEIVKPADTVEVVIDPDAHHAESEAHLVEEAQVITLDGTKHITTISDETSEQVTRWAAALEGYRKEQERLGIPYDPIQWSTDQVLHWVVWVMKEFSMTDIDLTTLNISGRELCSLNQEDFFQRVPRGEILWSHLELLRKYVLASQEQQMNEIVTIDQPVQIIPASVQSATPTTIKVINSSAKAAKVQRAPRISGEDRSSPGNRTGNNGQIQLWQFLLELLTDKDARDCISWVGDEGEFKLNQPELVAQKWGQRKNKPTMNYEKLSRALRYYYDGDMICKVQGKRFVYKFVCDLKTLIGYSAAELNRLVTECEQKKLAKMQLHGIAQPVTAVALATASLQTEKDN
# Summary of the method: as §1
# ELF1 = ELF1 (Homo sapiens, UniProt P32519 1-619); conditions: protein: recombinant; tags: N-terminal GST; dsDNA, one strand shown
# ELF1, sequence (P32519 whole entry): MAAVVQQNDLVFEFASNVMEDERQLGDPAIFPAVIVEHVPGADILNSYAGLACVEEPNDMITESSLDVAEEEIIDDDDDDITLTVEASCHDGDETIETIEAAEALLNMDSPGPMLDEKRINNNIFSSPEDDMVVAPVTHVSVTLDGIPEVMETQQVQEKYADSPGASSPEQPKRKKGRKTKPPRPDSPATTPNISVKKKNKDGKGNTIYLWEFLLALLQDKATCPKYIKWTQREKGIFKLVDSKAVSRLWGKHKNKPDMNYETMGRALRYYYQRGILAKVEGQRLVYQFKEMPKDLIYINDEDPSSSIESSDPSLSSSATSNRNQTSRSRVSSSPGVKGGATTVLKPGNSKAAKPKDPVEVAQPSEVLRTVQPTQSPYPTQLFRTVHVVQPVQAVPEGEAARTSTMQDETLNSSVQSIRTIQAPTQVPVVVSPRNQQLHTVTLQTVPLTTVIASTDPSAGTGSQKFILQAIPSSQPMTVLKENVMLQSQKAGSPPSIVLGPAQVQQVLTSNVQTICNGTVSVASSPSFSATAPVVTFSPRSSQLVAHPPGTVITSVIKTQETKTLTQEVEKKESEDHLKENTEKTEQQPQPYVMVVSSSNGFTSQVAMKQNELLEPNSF
# Summary of the method: as §1
# EHF = molecular target: T6, EHF (Homo sapiens, UniProt Q9NZC4 1-300); conditions: protein: recombinant; tags: N-terminal GST; dsDNA, one strand shown
# T6 sequence: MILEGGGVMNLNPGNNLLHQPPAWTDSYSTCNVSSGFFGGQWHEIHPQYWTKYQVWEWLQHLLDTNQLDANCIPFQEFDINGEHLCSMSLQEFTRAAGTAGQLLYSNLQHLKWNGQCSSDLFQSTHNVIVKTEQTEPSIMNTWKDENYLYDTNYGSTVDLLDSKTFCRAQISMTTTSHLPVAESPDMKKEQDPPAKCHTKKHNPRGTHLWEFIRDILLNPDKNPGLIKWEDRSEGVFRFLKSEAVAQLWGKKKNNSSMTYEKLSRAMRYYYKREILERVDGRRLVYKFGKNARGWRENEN
# Summary of the method: as §1
# FEV = molecular target: T7, FEV (Homo sapiens, UniProt Q99581 1-238); conditions: protein: recombinant; tags: N-terminal GST; dsDNA, one strand shown
# T7 sequence: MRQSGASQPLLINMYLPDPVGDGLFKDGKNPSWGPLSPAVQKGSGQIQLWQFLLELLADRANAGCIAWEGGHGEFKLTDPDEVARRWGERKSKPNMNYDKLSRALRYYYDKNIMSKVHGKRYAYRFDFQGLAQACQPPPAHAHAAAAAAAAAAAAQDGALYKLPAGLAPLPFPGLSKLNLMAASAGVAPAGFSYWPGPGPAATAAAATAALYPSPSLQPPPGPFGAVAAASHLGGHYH
# Summary of the method: as §1
# ELF4 = ELF4 (Homo sapiens, UniProt Q99607 1-663); conditions: protein: recombinant; tags: N-terminal GST; dsDNA, one strand shown
# ELF4, sequence (Q99607 whole entry): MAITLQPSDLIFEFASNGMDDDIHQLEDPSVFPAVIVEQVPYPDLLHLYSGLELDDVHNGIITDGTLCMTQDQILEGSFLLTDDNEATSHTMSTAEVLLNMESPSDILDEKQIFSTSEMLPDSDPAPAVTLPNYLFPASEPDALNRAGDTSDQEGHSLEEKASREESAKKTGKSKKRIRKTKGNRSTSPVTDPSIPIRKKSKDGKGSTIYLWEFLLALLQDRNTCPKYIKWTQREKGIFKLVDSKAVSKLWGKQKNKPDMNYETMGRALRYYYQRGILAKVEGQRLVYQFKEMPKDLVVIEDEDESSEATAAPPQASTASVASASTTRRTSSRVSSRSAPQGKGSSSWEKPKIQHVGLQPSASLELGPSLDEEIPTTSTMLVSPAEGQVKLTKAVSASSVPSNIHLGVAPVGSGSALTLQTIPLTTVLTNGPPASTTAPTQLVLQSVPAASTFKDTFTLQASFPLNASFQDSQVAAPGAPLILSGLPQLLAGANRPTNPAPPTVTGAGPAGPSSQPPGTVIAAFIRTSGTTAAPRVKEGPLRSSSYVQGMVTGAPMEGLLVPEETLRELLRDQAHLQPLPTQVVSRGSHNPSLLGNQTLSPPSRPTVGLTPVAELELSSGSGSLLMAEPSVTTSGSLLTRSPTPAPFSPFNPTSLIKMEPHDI
# Summary of the method: as §1
# ETV2 = molecular target: T8, ETV2 (Homo sapiens, UniProt O00321 1-342); conditions: protein: recombinant; tags: N-terminal GST; dsDNA, one strand shown
# T8 sequence: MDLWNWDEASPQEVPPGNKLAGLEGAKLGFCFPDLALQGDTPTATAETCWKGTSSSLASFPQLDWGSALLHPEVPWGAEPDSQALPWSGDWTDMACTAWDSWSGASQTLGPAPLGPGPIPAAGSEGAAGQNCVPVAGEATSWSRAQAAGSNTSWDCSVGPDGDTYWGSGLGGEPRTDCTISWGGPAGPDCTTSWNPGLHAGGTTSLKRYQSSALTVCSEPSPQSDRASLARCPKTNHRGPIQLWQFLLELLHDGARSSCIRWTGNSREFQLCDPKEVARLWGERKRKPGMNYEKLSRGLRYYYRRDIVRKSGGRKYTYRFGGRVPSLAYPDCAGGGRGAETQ
# Summary of the method: as §1
# ELF3 = molecular target: T9, ELF3 (Homo sapiens, UniProt P78545 1-371); conditions: protein: recombinant; tags: N-terminal GST; dsDNA, one strand shown
# T9 sequence: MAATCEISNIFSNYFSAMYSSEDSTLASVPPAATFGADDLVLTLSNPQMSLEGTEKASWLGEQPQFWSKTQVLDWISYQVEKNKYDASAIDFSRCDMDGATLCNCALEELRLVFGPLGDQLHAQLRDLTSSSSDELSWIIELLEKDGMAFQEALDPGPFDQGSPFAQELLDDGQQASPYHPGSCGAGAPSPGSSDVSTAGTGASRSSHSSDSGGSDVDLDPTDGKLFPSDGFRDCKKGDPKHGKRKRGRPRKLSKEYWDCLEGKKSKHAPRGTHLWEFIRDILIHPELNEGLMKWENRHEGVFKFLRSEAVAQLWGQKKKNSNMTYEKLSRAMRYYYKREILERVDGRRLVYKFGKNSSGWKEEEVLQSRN
# Summary of the method: as §1
# ETV1 = ETV1 (Homo sapiens, UniProt P50549 1-477); conditions: protein: recombinant; tags: N-terminal GST; dsDNA, one strand shown
# ETV1, sequence (P50549 whole entry): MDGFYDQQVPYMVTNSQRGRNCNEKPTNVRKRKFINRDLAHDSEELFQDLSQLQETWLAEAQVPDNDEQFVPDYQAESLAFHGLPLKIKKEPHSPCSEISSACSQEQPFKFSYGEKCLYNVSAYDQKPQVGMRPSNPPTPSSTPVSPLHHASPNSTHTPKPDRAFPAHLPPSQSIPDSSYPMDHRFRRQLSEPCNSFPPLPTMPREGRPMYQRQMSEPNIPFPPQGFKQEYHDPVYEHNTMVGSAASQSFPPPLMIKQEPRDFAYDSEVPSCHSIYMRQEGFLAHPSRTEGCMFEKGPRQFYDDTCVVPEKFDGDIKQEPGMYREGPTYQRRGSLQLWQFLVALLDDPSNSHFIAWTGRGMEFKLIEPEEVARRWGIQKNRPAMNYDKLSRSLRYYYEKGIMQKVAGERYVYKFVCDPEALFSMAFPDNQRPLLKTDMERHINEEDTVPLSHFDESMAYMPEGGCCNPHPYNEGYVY
# Summary of the method: as §1
# HSF1, sequence (Q00613 whole entry, the tested form may be a part): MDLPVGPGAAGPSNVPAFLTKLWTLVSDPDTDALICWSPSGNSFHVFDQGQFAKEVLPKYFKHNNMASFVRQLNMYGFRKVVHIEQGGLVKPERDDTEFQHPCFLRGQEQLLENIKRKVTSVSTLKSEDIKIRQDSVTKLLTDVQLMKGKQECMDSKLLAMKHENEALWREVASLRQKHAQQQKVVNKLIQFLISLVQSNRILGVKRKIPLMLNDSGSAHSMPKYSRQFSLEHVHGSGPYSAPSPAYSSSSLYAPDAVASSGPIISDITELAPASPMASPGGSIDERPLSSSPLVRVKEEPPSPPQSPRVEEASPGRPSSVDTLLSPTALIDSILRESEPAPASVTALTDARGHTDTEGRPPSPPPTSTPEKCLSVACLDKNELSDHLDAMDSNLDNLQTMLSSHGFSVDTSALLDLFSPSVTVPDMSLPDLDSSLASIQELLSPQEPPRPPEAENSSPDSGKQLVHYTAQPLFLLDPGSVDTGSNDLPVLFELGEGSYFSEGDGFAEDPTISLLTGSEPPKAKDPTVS
sequence,measurement,setting,value
GAAGGT,binding signal,HSF1,"1.14 fold enrichment (6-mer frequency, TF over GST control)"
GTGGAA,binding signal,SPI1,"1.15 fold enrichment (6-mer frequency, TF over GST control)"
same,binding signal,HSF1,"1.23 fold enrichment (6-mer frequency, TF over GST control)"
same,binding signal,SPIC,"1.02 fold enrichment (6-mer frequency, TF over GST control)"
same,binding signal,ELK4,"1.06 fold enrichment (6-mer frequency, TF over GST control)"
same,binding signal,ETV3,"1.02 fold enrichment (6-mer frequency, TF over GST control)"
CAGACT,binding signal,ELK1,"1.01 fold enrichment (6-mer frequency, TF over GST control)"
same,binding signal,GABPA,"1.06 fold enrichment (6-mer frequency, TF over GST control)"
same,binding signal,ELF1,"1.02 fold enrichment (6-mer frequency, TF over GST control)"
same,binding signal,EHF,"1.05 fold enrichment (6-mer frequency, TF over GST control)"
same,binding signal,FEV,"1 fold enrichment (6-mer frequency, TF over GST control)"
same,binding signal,HSF1,"1.06 fold enrichment (6-mer frequency, TF over GST control)"
same,binding signal,SPIC,"1.05 fold enrichment (6-mer frequency, TF over GST control)"
same,binding signal,ELF4,"1.07 fold enrichment (6-mer frequency, TF over GST control)"
same,binding signal,ETV2,"1.04 fold enrichment (6-mer frequency, TF over GST control)"
same,binding signal,ELF3,"1.04 fold enrichment (6-mer frequency, TF over GST control)"
same,binding signal,ETV1,"1.05 fold enrichment (6-mer frequency, TF over GST control)"
same,binding signal,ETV3,"1.01 fold enrichment (6-mer frequency, TF over GST control)"

# Reference: PMC7862700, “An all-to-all approach to the identification of sequence-specific readers for epigenetic DNA modifications on cytosine”
